Results on four molecules are retold here after PubChem BioAssay (EPA / NIEHS).

The source made the active and inactive calls. Rule for the calls: active = hit-call score of the fitted dose curve at least 0.9, where 1 is the maximum; inactive = score below 0.9.

What is called AC50 is the concentration giving half of the maximal activity seen.

Read-out in assay [1]: Human Leukocyte Antigen - DR isotype (HLADR), HLA-DRA (gene 3122)
In words: BSK_BE3C_HLADR: BioMAP Diversity Plus: BE3C Assay for Human Leukocyte Antigen - DR isotype (HLADR) Biomarker Activity (AID 2283032). Particulars: primary human bronchial epithelial cells; actives raise or lower the signal. The essentials: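 Primary human bronchial epithelial cells (BE3C); 24 h chemical exposure; HLA-DR by ELISA; bidirectional curve fit vs DMSO baseline.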

Read-out in assay [2]: Interferon-gamma inducible Protein 10 (IP10), CXCL10 (gene 3627)
Kind of assay: BSK_BE3C_IP10: BioMAP Diversity Plus: BE3C Assay for Interferon-gamma inducible Protein 10 (IP10) Biomarker Activity (AID 2283034). Particulars: primary human bronchial epithelial cells; actives raise or lower the signal. The essentials: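 ELISA readout of IP-10 in BE3C system: primary human bronchial epithelial cells, 24 h post-dosing; bidirectional curve fit vs DMSO baseline.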

Read-out in assay [3]: Monokine induced gamma interferon (MIG), CXCL9 (gene 4283)
In words: BSK_BE3C_MIG: BioMAP Diversity Plus: BE3C Assay for Monokine induced gamma interferon (MIG) Biomarker Activity (AID 2283035).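 For outcome: MIG protein measured by ELISA in BE3C cultures after 24 h of dosing.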 Particulars: primary human bronchial epithelial cells; actives raise or lower the signal. The essentials: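 ELISA quantified MIG after 24 h exposure of primary bronchial epithelial cultures, analysed in both directions relative to DMSO. Cytotoxicity tracked in parallel cultures by sulforhodamine B staining.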

Read-out in assay [4]: Transforming growth factor beta 1 (TGFb1), TGFB1 (gene 7040)
In words: BSK_BE3C_TGFb1: BioMAP Diversity Plus: BE3C Assay for Transforming growth factor beta 1 (TGFb1) Biomarker Activity (AID 2283036;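 note: TGF-b1 protein level measured by ELISA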). Particulars: primary human bronchial epithelial cells; actives raise or lower the signal. The essentials: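 Read-out: ELISA for TGF-b1 in primary human bronchial epithelial cultures, 24 h post-dose. Bidirectional curve fitting vs DMSO control; gain or loss of signal both scored.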

Read-out in assay [5]: urokinase plasminogen activator (uPA), PLAU (gene 5328)
Kind of assay: BSK_BE3C_uPA: BioMAP Diversity Plus: BE3C Assay for urokinase plasminogen activator (uPA) Biomarker Activity (AID 2283038).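 Note: uPA protein level quantified by ELISA in cell cultures; uPA read one day after compound addition.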 Particulars: primary human bronchial epithelial cells; actives raise or lower the signal. In a few lines: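 ELISA for uPA on human primary bronchial epithelial cultures 24 h post-treatment, gain or loss against DMSO. Parallel SRB staining (0.1% after 10% TCA fixation, 560 nm) assessed overt cytotoxicity.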

Read-out in assay [6]: Urokinase-type plasminogen activator receptor (uPAR), PLAUR (gene 5329)
Kind of assay: BSK_BE3C_uPAR: BioMAP Diversity Plus: BE3C Assay for Urokinase-type plasminogen activator receptor (uPAR) Biomarker Activity (AID 2283039).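 For outcome: uPAR protein level measured by ELISA on the cells; cells exposed to compound for one day before measurement.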 As to conditions: primary human bronchial epithelial cells; actives raise or lower the signal. The essentials: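 ELISA readout of uPAR on human lung primary bronchial epithelial cells, 24 h post-dosing. Bidirectional curve fit relative to DMSO vehicle baseline; gain or loss of signal both scored.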

Read-out in assay [7]: Interleukin-6 (IL6), IL6 (gene 3569)
Kind of assay: BSK_CASM3C_IL6: BioMAP Diversity Plus: CASM3C Assay for Interleukin-6 (IL6) Biomarker Activity for (AID 2283040). Particulars: primary human coronary artery smooth muscle cells; actives raise or lower the signal.

Read-out in assay [8]: Tissue plasminogen activator (tPA), PLAT (gene 5327)
Kind of assay: BSK_BE3C_tPA: BioMAP Diversity Plus: BE3C Assay for Tissue plasminogen activator (tPA) Biomarker Activity (AID 2283041).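 For outcome: tPA level quantified by ELISA one day after compound addition.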 As to conditions: primary human bronchial epithelial cells; actives raise or lower the signal. In a few lines:
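ELISA read-out of tPA on human primary bronchial epithelial cells, 24 h post-dosing; bidirectional fit vs DMSO negative control/baseline.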

Read-out in assay [9]: Interleukin-8 (IL8), CXCL8 (gene 3576)
In words: BSK_CASM3C_IL8: BioMAP Diversity Plus: CASM3C Assay for Interleukin-8 (IL8) Biomarker Activity (AID 2283042).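 Note: IL-8 protein level quantified by ELISA.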 Particulars: primary human coronary artery smooth muscle cells; actives raise or lower the signal.

Read-out in assay [10]: Human Leukocyte Antigen - DR isotype (HLADR), HLA-DRA (gene 3122)
In words: BSK_CASM3C_HLADR: BioMAP Diversity Plus: CASM3C Assay for Human Leukocyte Antigen - DR isotype (HLADR) Biomarker Activity (AID 2283043).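 Note: cell-surface HLA-DR protein level quantified by ELISA.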 As to conditions: primary human coronary artery smooth muscle cells; actives raise or lower the signal.

Read-out in assay [11]: Macrophage colony-stimulating factor (MCSF), CSF1 (gene 1435)
Kind of assay: BSK_CASM3C_MCSF: BioMAP Diversity Plus: CASM3C Assay for Macrophage colony-stimulating factor (MCSF) Biomarker Activity (AID 2283044).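 Note: M-CSF protein amount quantified by ELISA after 24 h exposure.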 As to conditions: primary human coronary artery smooth muscle cells; actives raise or lower the signal.

Read-out in assay [12]: Low-density lipoprotein receptor (LDLR), LDLR (gene 3949)
In words: BSK_CASM3C_LDLR: BioMAP Diversity Plus: CASM3C Assay for Low-density lipoprotein receptor (LDLR) Biomarker Activity (AID 2283045).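 Note: LDLR protein level on the cell surface quantified by ELISA.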 As to conditions: primary human coronary artery smooth muscle cells; actives raise or lower the signal.

Read-out in assay [13]: Monocyte Chemoattractant Protein-1 (MCP1), CCL2 (gene 6347)
Kind of assay: BSK_CASM3C_MCP1: BioMAP Diversity Plus: CASM3C Assay for Monocyte Chemoattractant Protein-1 (MCP1) Biomarker Activity (AID 2283046).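 Note: MCP-1 level quantified by ELISA 24 h after dosing.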 As to conditions: primary human coronary artery smooth muscle cells; actives raise or lower the signal.

A short description of assay [14]: BSK_CASM3C_Proliferation: Cell Proliferation Assessment in the BioMAP Diversity Plus: CASM3C Assay (AID 2283047).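 Note: sulforhodamine B total protein stain as relative cell number at 560 nm; sub-confluent cells exposed 48 h before staining; fitted both ways against DMSO so gain or loss of cell number.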 As to conditions: primary human coronary artery smooth muscle cells.
Read-out in assay [15]: Monokine induced gamma interferon (MIG), CXCL9 (gene 4283)
In words: BSK_CASM3C_MIG: BioMAP Diversity Plus: CASM3C Assay for Monokine induced gamma interferon (MIG) Biomarker Activity (AID 2283048).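 Note: MIG protein level measured by ELISA.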 As to conditions: primary human coronary artery smooth muscle cells; actives raise or lower the signal.

Read-out in assay [16]: serum amyloid A (SAA), SAA1 (gene 6288)
Kind of assay: BSK_CASM3C_SAA: BioMAP Diversity Plus: CASM3C Assay for serum amyloid A (SAA) Biomarker Activity (AID 2283049).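 Note: SAA protein level quantified by ELISA.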 Particulars: primary human coronary artery smooth muscle cells; actives raise or lower the signal.

Assay [17] can be described thus: BSK_CASM3C_SRB: Viability Assessment in the BioMAP Diversity Plus: CASM3C Assay (AID 2283050).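 Note: total protein by SRB staining as cytotoxicity measure in parallel cultures; cells exposed to compound for 24 h.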 Particulars: primary human coronary artery smooth muscle cells.
Read-out in assay [18]: Thrombomodulin, THBD (gene 7056)
In words: BSK_CASM3C_Thrombomodulin: BioMAP Diversity Plus: CASM3C Assay for Thrombomodulin Biomarker Activity (AID 2283051).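 Note: thrombomodulin protein level measured by ELISA 24 h after dosing.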 Particulars: primary human coronary artery smooth muscle cells; actives raise or lower the signal.

Read-out in assay [19]: Plasminogen activator inhibitor-1 (PAI1), SERPINE1 (gene 5054)
Kind of assay: BSK_BE3C_PAI1: BioMAP Diversity Plus: BE3C Assay for Plasminogen activator inhibitor-1 (PAI1) Biomarker Activity (AID 2283037). As to conditions: primary human bronchial epithelial cells; actives raise or lower the signal. In a few lines:
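ELISA read-out of PAI-1 from human bronchial epithelial primary cells, 24 h post-dosing; bidirectional curve fit vs DMSO baseline, gain or loss of signal scored.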

For `CN(C)c1ccccc1`, the result in assay [1], in assay [2], in assay [3], in assay [4], in assay [5] and in assay [6] was inactive. Also, the result in assay [7], in [8], in [9], in [10], in assay [11] and in assay [12] was inactive. Further, the result in [13], in assay [14], in [15], in assay [16], in assay [17] and in assay [18] was inactive.
Take `Oc1ccc2ccc3cccc4ccc1c2c34`: the AC50 is 34.6 µM (active) in assay [1]; 31.3 µM (active) in [2]; 31.2 µM (active) in assay [3]; 27.5 µM (active) in assay [19]; 33 µM (active) in assay [6]; 36.1 µM (active) in assay [8]. Further, the AC50 in [10] is 13.7 µM (active); in assay [12], 10.5 µM (active); in assay [16], 30.4 µM (active); in assay [17], 30.1 µM (active); in assay [18] it was 16.3 µM (active). Also, the outcome in [5], in [7], in assay [9], in [11], in assay [13] and in assay [15] was inactive.
With `Nc1ccc(Oc2ccc(N)cc2)cc1`, the result in assay [1], in [2], in [3], in assay [4], in [19] and in assay [5] was inactive. Besides, the result in assay [6], in [7], in assay [8], in [9], in [10] and in assay [11] was inactive. Also, the result in [12], in assay [13], in [14], in assay [15], in [16] and in assay [17] was inactive. Also, the result in assay [18] was inactive.
Regarding `Oc1ccccc1Cl`, the result in assay [1], in assay [2], in [3], in [4], in assay [5] and in assay [6] was inactive. In addition, the result in [7], in assay [8], in assay [9], in [10], in assay [11] and in [12] was inactive. Also, the result in assay [13], in assay [14], in [15], in assay [16], in [17] and in assay [18] was inactive.
